Source: PubChem (The Scripps Research Institute Molecular Screening Center)
GPR151 ag: human GPR151 activation; Q8TDV0; PathHunter beta-arrestin GPR151 cells, luminescence; activation, % at 11.2 µM; 1% of 650,000 active; in the data active = activation above about 4.9%
FBW7 act: activators of human E3 ligase FBW7; Q969H0; AlphaScreen FBW7–phospho-cyclin E peptide binding, activator screen; normalized activity (activation), % at 26.1 µM; 0.13% of 650,000 active; in the data active = normalized activity above about 1.9%;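 note: purified mutant Fbw7 with reduced substrate affinity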
Target sequence (Q969H0 whole entry, looked up): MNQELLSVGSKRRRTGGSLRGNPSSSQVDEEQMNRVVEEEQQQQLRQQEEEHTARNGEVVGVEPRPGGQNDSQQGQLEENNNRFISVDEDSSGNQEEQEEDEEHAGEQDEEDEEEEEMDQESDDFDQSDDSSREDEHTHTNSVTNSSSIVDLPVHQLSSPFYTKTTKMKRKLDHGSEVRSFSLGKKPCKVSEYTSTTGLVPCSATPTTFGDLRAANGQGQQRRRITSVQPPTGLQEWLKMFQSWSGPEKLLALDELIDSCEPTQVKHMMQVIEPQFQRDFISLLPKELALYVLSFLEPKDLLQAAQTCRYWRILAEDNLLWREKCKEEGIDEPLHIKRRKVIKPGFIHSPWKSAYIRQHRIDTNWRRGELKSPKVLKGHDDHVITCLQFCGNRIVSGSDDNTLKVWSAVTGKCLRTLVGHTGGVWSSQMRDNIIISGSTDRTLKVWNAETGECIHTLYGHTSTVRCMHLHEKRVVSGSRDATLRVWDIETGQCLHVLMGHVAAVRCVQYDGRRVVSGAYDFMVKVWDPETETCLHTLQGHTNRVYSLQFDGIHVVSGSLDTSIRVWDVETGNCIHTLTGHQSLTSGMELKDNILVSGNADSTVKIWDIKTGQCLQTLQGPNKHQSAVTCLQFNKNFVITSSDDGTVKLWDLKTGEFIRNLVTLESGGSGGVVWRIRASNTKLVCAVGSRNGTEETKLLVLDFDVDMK
TEAD-YAP block: TEAD-YAP interaction inhibition. 1.4% of 640,000 active. HEK-TIYL cells, TEAD-Gal4/YAP UAS-luciferase luminescence. AID 1259422. inhibition, % at 9.12 µM; in the data active = inhibition above about 32%
MITF inh: blocks human microphthalmia-associated transcription factor. O75030. AlphaScreen MITF homodimerization, bead proximity signal. inhibition, % at 2.6 µM. 0.91% of 650,000 active. AID 1259374; in the data active = inhibition above about 50%
MITF inh conf: human MITF inhibition, confirmation. AID 1259372. shares compounds with MITF inh. inhibition, % at 2.6 µM. AlphaScreen MITF homodimerization, biotin/His-MITF beads. 16% of 4,700 active;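 active = inhibition above a cutoff derived from the DMSO control wells, cut at about 28% in these data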;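 note: inhibitors lower the bead chemiluminescence by keeping MITF from dimerizing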
AS interf DR: optically interferes with AlphaScreen signal in dose response | shares compounds with MITF inh | AlphaScreen optical interference counterscreen, cell-free | IC50, µM | 6% of 480 active | AID 1259373; call rule not given here
AlphaScreen intf2: optically interferes with AlphaScreen signal; shares compounds with MITF inh; LysRS AlphaScreen counterscreen, signal interference, triplicate; inhibition, % at 2.6 µM; 7.6% of 4,700 active; AID 1259376;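 active = inhibition above a cutoff derived from the DMSO control wells, cut at about 30% in these data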
A number is an active result; 0 = inactive; - = not tested or not shown. Rows were chosen to be rich in hits. Some 3.4% of all compounds tested hit in one or more screens of this group.

SMILES	GPR151 ag	FBW7 act	TEAD-YAP block	MITF inh	MITF inh conf	AlphaScreen intf2	others
CCOc1cc(CN2CCN(Cc3ccc([N+](=O)[O-])cc3)CC2)ccc1OC	0	0	0	68	0	0
O=C(CCCc1ccccc1)Nc1cc([N+](=O)[O-])ccc1F	0	0	0	0	-	-
COc1ccc(O)c(C=Nc2ccc(Cl)cc2)c1	0	0	0	51	0	0
COc1ccc2c(c1)N(C(N)=S)C(C)(C)C=C2C	0	0	0	90	73	57
Cc1n[nH]c(C)c1CCC(=O)N1CCC(n2c(C)nc3sc(C)c(C)c3c2=O)CC1	0	0	0	0	-	-
Cc1cccc(NC(=O)CSc2cn(Cc3cccc(F)c3)c3ccccc23)c1	0	0	0	0	-	-
CN(C)c1c([N+](=O)[O-])cc([N+](=O)[O-])c2cccnc12	0	0	0	54	0	68
CCCCCc1nnc(NC(=O)c2ccc(Cl)cc2)s1	0	0	0	0	-	-
Cn1c(C(=O)Nc2cccc(Br)c2)cc2c(=O)n3ccccc3nc21	0	0	0	0	-	-
O=[N+]([O-])c1ccccc1CN1CCN(C/C=C/c2ccccc2)CC1	0	0	0	58	0	0
Cc1[nH]n(-c2nc3ccccc3[nH]2)c(=O)c1C1OC(=O)c2ccccc21 (centres undefined)	0	0	0	91	71	100
O=C(CN1CC(=O)Oc2ccccc21)Oc1ccc(F)cc1	0	0	0	69	0	0
Fc1ccc(N2CCN(Cc3ccco3)CC2)cc1	0	0	0	52	0	0
CCOc1cccc(CN2CCCCCC2)c1O	0	0	0	0	-	-
CN(C)CCNCCOc1ccc2ccccc2c1Br	0	0	0	59	0	0
COc1nc(OC)c(F)c(Oc2ccc(Br)cc2)c1F	0	0	0	0	-	-
CCN1CCN(CCCNC(=O)c2cc3cc4cc(OC)ccc4nc3o2)CC1	0	0	0	0	-	-
Cn1c(Nc2nc(NCc3ccccc3)c3ncn(C4CCCCC4)c3n2)nc2ccccc21	0	0	0	0	-	-
CCOc1ccc(/C(O)=C2/C(=O)C(=O)N(Cc3cccnc3)C2c2ccc(OC)cc2)cc1C (centres undefined)	0	0	0	0	-	-
O=C1Nc2c(C(=O)O)cccc2C1=O	0	0	0	71	68	0	AS interf DR=0
COc1ccc(CN2CCN(C3CC4CCC3C4)CC2)cc1 (centres undefined)	0	0	0	77	0	0
C/C=C/c1ccc(OCCN(C)C)c(OC)c1	0	0	0	73.3	0	0
COc1ccccc1N1CCN(Cc2cc3c(cc2[N+](=O)[O-])OCO3)CC1	0	0	0	0	-	-
COc1ccc(C(=O)Nc2ccc(NC(=O)c3ccco3)nc2)cc1	0	0	0	0	-	-
NC(=O)c1ccc(NC(=O)COc2cc(Cl)ccc2Cl)cc1	0	0	0	0	-	-
SMILES	GPR151 ag	FBW7 act	TEAD-YAP block	MITF inh	MITF inh conf	AlphaScreen intf2	others
c1ccc(-n2ncc3c(NC4CCCCCCCCCCC4)ncnc32)cc1	0	0	0	0	-	-
COC(=O)Cn1cc(/C=C(/C#N)C(=O)NCc2ccccc2)c2ccccc21	0	0	0	0	-	-
O=C(O)c1cccc2c1NC(c1ccc(Br)cc1)C1CC=CC21 (centres undefined)	0	0	0	0	-	-
COc1ccc(OC)c(CN2CCN(Cc3cccc(C)c3)CC2)c1	0	0	0	70	0	0
O=[N+]([O-])c1ccccc1CN1CCN(Cc2ccco2)CC1	0	0	0	54	0	0
O=C(CN1C(=O)NC(Cc2ccccc2)(Cc2ccccc2)C1=O)NCc1ccc(F)cc1	0	0	0	0	-	-
CC(C)n1cnc2c(NCCOc3ccccc3)nc(-c3csc4ccccc34)nc21	0	0	0	0	-	-
CC(C)NC(=O)c1cc(=O)[nH]c2ccc(S(=O)(=O)N3CCCCCC3)cc12	0	0	0	0	-	-
O=C(c1ccccc1F)N1CCN(Cc2cccnc2)CC1	0	0	0	63	0	0
CCCS(=O)(=O)N1CCN(Cc2ccccc2[N+](=O)[O-])CC1	0	0	0	0	-	-
